Shown are actives, neighbours in structure and some others; about 8.8% of the full set was active somewhere.
HT1080 IDH1KD tx = kills HT-1080 cells with IDH1 knockdown | AID 686971 | Potency, µM (top dose mostly 46.1 µM), for the others: at the highest dose activity, negative = toxicity, most hits filed as cytotoxic | 2% of 360,000 active | HT-1080 IDH1 knockdown viability, ATP luminescence, 48 h;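 also: potency is read from the fitted curve at half-maximal effect; 0% = DMSO wells and -100% = cell-free medium wells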
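% activity derives from luminescence (CellTiter-Glo), normalised to DMSO and no-cell wells. HT-1080-IDH1KD cells, 750/well, had 48 h compound exposure at 37 °C.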
HT1080NT lethal = kills 2HG-producing HT-1080-NT fibrosarcoma cells; 1.6% of 360,000 active; Potency, µM (top dose mostly 46.1 µM), for inactives: at the top dose activity, negative = less viability, actives largely listed as cytotoxic; HT-1080-NT fibrosarcoma viability, CellTiter-Glo ATP luminescence, 48 h;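 also: NT is the 2HG producing partner of a matched IDH1 knockdown line; potency is read from the fitted curve at half-maximal effect; 0% = DMSO-treated cells and -100% = media-only wells without cells; nearly all actives have a fitted effect of over 55% in size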
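Viability of the 2HG-overproducing fibrosarcoma line after 48 hours of compound exposure at 37 degrees C was determined by luminescence with CellTiter-Glo, and concentration-effect curves were then fitted and categorized.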
KB-3-1 tox = kills parental KB-3-1 adenocarcinoma cells; KB-3-1 viability, CellTiter-Glo ATP luminescence, 72 h; Potency, µM (highest dose often 46.1 µM), hits mostly cytotoxic; 1.4% of 400,000 active; also: potency is read from the fitted curve at half-maximal effect; nearly all actives have a fitted effect of over 60% in size
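KB-3-1 parental drug-naive adenocarcinoma cells in DMEM/10% FBS, incubated 72 h at 37 C with pin-transferred compounds across a concentration series. Viability by CellTiter-Glo luminescence; concentration-response curves fitted after normalization.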
KB-V1 cytotox = KB-V1 MDR subline cytotoxicity; KB-V1 MDR cells viability, CellTiter-Glo, 72 h; Potency, µM (highest dose often 46.1 µM), hits mostly cytotoxic; 3.4% of 400,000 active; AID 1347076; also: potency is read from the fitted curve at half-maximal effect; nearly all actives have a fitted effect of over 60% in size
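Drug-selected KB-V1 cells, grown in DMEM lacking phenol red with 10% FBS, receive compound titrations; after three days at 37 degrees C, surviving cell ATP is quantified by CellTiter-Glo luminescence and responses normalized and curve-fitted.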
IL-1B inflam inh = blocks inflammasome-driven IL-1 beta release; THP-1 LPS/ATP IL-1B secretion, AlphaLISA, 16 h; active compounds read low; activity change, % at 57.5 µM; 4.7% of 360,000 active; AID 743279; in the data active = activity change below about -50%; inconclusive = mostly about -30% to -49%
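Secreted IL-1B measured by AlphaLISA bead assay after 16 h compound exposure of THP-1 cells; compounds (final up to 57.5 uM) added 1 h before LPS (250 ng/mL) and ATP (1.25 mM) stimulation; lower signal means less secretion.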
Starred values were filed as active, the others as inactive; i = inactive; ? = inconclusive; . = not tested or not shown. Unless noted, calls follow the shape of the dose curve; as a rule, active = well fitted curve in the direction sought with a large enough effect; inconclusive = small, poorly fitted or top-dose-only effect, or another doubt; inactive = no such curve, though single readings can be large; an effect the other way counts as inactive or inconclusive. Unless noted, % is scaled to controls: 0 for no effect and ±100 for the full control effect.

SMILES | HT1080 IDH1KD tx | HT1080NT lethal | KB-3-1 tox | KB-V1 cytotox | IL-1B inflam inh
COc1cccc(/C=N/Nc2nccnc2Cl)c1O | ? | ? | ? | i | 111
CCN(CC(=O)Nc1c(F)cccc1F)C(=O)CN(C)S(=O)(=O)c1ccc(F)cc1 | 14% | 4% | i | 21µM* | 9
COc1ccc(NC(=O)C2c3ccccc3OCC(=O)N2CCc2ccccc2)cc1 (stereo not drawn) | 7% | 10% | i | i | 33
O=C(O)c1ccc(-n2ncc(Cl)c(Cl)c2=O)cc1 | 18µM* | 5.8µM* | i | ? | -102*
CN1CCN(c2ccc(Nc3c4ccccc4nc4ccccc34)cc2)CC1 | . | . | 15µM* | 23µM* | .
Cc1ccc(NC(=O)COC(=O)c2cccc3c2C(=O)c2ccccc2C3=O)c(C)c1 | ? | 5% | i | ? | -20
Cc1cccc(N2C(=O)C(Oc3ccc(Cl)cc3Cl)C2C=O)c1C (stereo not drawn) | ? | 9.2µM* | ? | ? | -89*
COc1ccc(CNC(=O)Cc2nn(C)c(=O)c3ccccc23)cc1 | -20% | -9% | ? | i | 2
COc1ccc(NC(=O)C2CCN(c3ncnc4c3nc3n4CCCCC3)CC2)cc1Cl | ? | -27% | i | i | ?
Cc1c(C(=O)N2CCOCC2)[nH]c2c1C(=O)CC(c1ccccc1Cl)C2 (stereo not drawn) | 4µM* | 5µM* | 18µM* | ? | -17
COc1ccc(OC)c(-c2nn(-c3ccccc3)cc2C(=O)N2CCc3ccccc3C2)c1 | ? | -18% | i | i | ?
COc1ccccc1OCC(=O)N/N=C/C=C/c1ccc([N+](=O)[O-])o1 | ? | -6% | ? | 16µM* | -100*
COC(=O)C1=CN(c2ccc(F)cc2)C=C(C(=O)OC)C1c1ccc(O)cc1 | ? | -13% | i | i | ?
CN(C)c1ccc(C=O)c(Oc2ccccc2)c1 | 0% | -18% | i | i | -11
O=[N+]([O-])c1ccc(NN=Cc2ccccc2O)nc1 | 7.3µM* | ? | i | i | 59
O=C1c2ccccc2C(=O)c2c(NCCCN(CCO)CCO)cccc21 | ? | 21µM* | ? | ? | -103*
CC(C)Nc1nc(Cl)nc(N(C#N)CN2C(=O)c3ccccc3C2=O)n1 | 18µM* | ? | ? | i | -99*
COc1cccc(/C=N/NC(=O)c2cc3cc([N+](=O)[O-])ccc3s2)c1O | 2.9µM* | 4.1µM* | ? | ? | 77
Cn1c(=O)c2nc(NCc3ccccc3)cnc2n(C)c1=O | 13% | -2% | i | 18µM* | 8
COC(=O)[C@]12CCCCC=C1N(Cc1ccccc1)C(=O)[C@H](CC(=O)NCCc1ccccc1OC)C2 | -4% | 2% | i | ? | 3
Cc1c(Cl)cccc1NC(=O)CS(=O)(=O)c1ccccc1 | 0% | 1% | i | ? | 0
Cc1ccc(NC(=O)C2=C(c3ccccc3)S(=O)(=O)CCS2(=O)=O)cc1 | 7.3µM* | 10µM* | ? | ? | -104*
COc1cccc(N2CCN(C(=O)Cn3ncc4c(=O)oc5ccccc5c43)CC2)c1 | . | . | i | i | .
C#CC(CO)N(CCN(Cc1ccccc1)C(C#C)CO)Cc1ccccc1 (stereo not drawn) | 0% | -4% | i | ? | -62*
O=C(NOC(=O)c1c(F)cccc1Cl)c1ccc(Cl)c(Cl)c1 | 12% | 1% | i | i | 13
SMILES | HT1080 IDH1KD tx | HT1080NT lethal | KB-3-1 tox | KB-V1 cytotox | IL-1B inflam inh
COc1ccc(N2CCN(c3nccs3)CC2)cc1 | -2% | 8% | ? | i | -12
COc1ccc(OC)c(C2Nc3c(Cl)ccc(C(=O)O)c3C3C=CCC32)c1 (stereo not drawn) | ? | ? | i | i | -57*
COc1cccc(C(NC(C)=O)c2nc(-c3cccc(C#N)c3)cs2)c1 (stereo not drawn) | 6% | 0% | i | i | -74*
COc1cc(C#CC#CCN2CCCCC2)ccc1O | -26% | -23% | i | 10µM* | -22
CCC(C)N(C(=O)COC(=O)c1ccccc1SCC(=O)N1CCCC1)C1CCS(=O)(=O)C1 (stereo not drawn) | 13% | -4% | i | i | i
COc1ccc(-n2nc(C(=O)O)nc2-c2ccccc2)cc1 | 10% | 11% | i | i | 2
Nc1nc(CN2CCN(c3ccccc3F)CC2)nc(N2CCCc3ccccc32)n1 | -14% | -1% | i | i | ?
COc1ccccc1/C=N/Nc1cc(C)nc(N2CCOCC2)n1 | 3% | 4% | i | i | -14
O=C(Nc1ccccc1)C1=C[C@H](c2ccc(Br)cc2)C[C@H](OCc2ccc(CO)cc2)O1 | -3% | -18% | i | i | -53*
CCCC(=O)Nc1cc(S(=O)(=O)N(CC)CC)ccc1Cl | 17% | 10% | i | i | -3
COc1cccc(CN2CC(C(=O)NCCc3ccc(C)s3)CCC2=O)c1 (stereo not drawn) | 4% | -6% | . | . | -8
CCSc1ncc(Cl)c(C(=O)Nc2nc3ccc(OC)cc3s2)n1 | . | . | i | i | .
CC(NC(=O)Cn1c(=O)[nH]c2ccsc2c1=O)C12CC3CC(CC(C3)C1)C2 (stereo not drawn) | 0% | -1% | ? | i | -23
COc1cc2ccccc2cc1C(=O)Nc1cccnc1 | -4% | -1% | i | i | 0
CCOc1ccccc1C(=O)Nc1cccc(-c2ccc(N3CCOCC3)nn2)c1 | 0% | -5% | i | ? | -62*
Cc1ccc(C=Nc2ccccc2C(N)=O)cc1 | 5.6µM* | 7.1µM* | 7.3µM* | 5.8µM* | 41
Cc1cccc(NC2=NC3(CCCCC3)N=C(N)N2)c1C | 0% | 1% | i | i | -8
CN(C)CCNC(=O)C(c1ccccc1)c1ccccc1 | 0% | 8% | i | i | -15
CCN1CCN(c2nc(-c3ccccn3)nc3ccccc23)CC1 | 10µM* | 8.9µM* | i | 5.2µM* | 40
CCOc1ccc(-n2c(SCc3cc(=O)oc4cc(C)ccc34)nnc2-c2cccnc2)cc1 | 14% | 7% | i | ? | -54*
COc1cc(CN2CCC(CO)(Cc3cccc(C(F)(F)F)c3)CC2)ccc1F | -7% | 1% | i | i | -52*
COCCNc1nc(NCc2cc(-c3ccc(OC)cc3)no2)c2sccc2n1 | 13µM* | ? | ? | 18µM* | ?

Assay outcomes deposited in PubChem BioAssay by National Center for Advancing Translational Sciences (NCATS).
